# Assay outcomes: PubChem BioAssay, National Center for Advancing Translational Sciences (NCATS)
# Hits are enriched below; roughly 17% of the tested compounds scored in any of these assays.
# ClpP mod: qHTS Assay for Activators of ClpP | ATP-dependent Clp protease proteolytic subunit (Bacillus subtilis (strain 168)), P80244 | purified B. subtilis ClpP, FRET peptide cleavage, 20 min | Potency, µM (top dose mostly 57.5 µM) | actives 1.9% (n = 340,000); active means well fitted falling curve with a large enough effect; inconclusive means small, poorly fitted or top-dose-only effect; inactive means no such curve, though single readings can be large or run the other way; further: the source files actives as falling curves though it sought activators and does not explain the sign; nearly all actives have a fitted effect of over 65% in size
#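 ClpP 10 microg/mL final, pH 8 Tris/KCl buffer with BSA, glycerol, Tween-20; compound pinned in; FRET-FV substrate; RT 20 min; Ex320/Em430; ΔFRET vs ADEP 5.8 microM, DMSO, no enzyme.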
# TDP1 inh: TDP1 (human) enzyme inhibition | Q9NUW8 | Potency, µM (series often up to 130 µM), actives largely listed as inhibitors | actives 0.28% (n = 350,000) | AID 485290 | recombinant TDP1, AlphaScreen DNA substrate cleavage; further: nearly all actives have a fitted effect of over 40% in size
# Target sequence (Q9NUW8 whole entry, looked up): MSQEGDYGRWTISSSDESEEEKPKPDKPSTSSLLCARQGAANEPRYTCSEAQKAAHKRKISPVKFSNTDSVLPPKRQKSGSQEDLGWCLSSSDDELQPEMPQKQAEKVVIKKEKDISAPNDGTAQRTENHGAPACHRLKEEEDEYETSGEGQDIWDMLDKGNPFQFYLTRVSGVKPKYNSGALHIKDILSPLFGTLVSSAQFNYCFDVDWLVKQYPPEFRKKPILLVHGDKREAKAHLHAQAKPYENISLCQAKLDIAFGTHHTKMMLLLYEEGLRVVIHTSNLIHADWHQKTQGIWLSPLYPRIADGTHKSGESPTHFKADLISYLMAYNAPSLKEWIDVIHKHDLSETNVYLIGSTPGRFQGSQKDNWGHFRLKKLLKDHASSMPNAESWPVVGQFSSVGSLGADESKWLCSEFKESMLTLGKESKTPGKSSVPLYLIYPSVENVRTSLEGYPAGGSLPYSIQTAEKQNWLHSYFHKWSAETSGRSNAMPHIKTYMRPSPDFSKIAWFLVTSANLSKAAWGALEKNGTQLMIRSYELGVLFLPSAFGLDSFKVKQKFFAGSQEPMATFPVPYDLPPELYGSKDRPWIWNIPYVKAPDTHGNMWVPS
#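 Recombinant human Tdp1 (E. coli-expressed, 1 nM final) preincubated with compounds 15 min at room temperature, then 5'-biotin/3'-phosphotyrosine-FITC DNA substrate (15 nM final) added for 5 min. AlphaScreen beads (10 ug/ml final) added 10 min; cleavage lowers signal.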
# DT40 TDP1 no CPT: qHTS for Inhibitors of human tyrosyl-DNA phosphodiesterase 1 (TDP1): qHTS in cells in absence of CPT | DT40 Tdp1-/- hTDP1 cells, no CPT, ATP luminescence, 48 h | Potency, µM (top dose mostly 46.2 µM), actives largely listed as inhibitors | actives 15% (n = 420,000) | AID 686978, 2013; further: nearly all actives have a fitted effect of over 55% in size
#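 Stably hTDP1-transfected Tdp1-null chicken DT40 cells were treated with library compounds minus camptothecin and grown for at least 48 hr at 37 °C, after which cellular ATP was quantified by luminescence.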
# DT40 TDP1 CPT: DT40-hTDP1 cell growth loss with CPT | chicken DT40 Tdp1-/-;hTDP1 cells + 20 nM CPT, ATP luminescence, 48 h | Potency, µM (doses to about 46.2 µM), hits mostly inhibitors | actives 12% (n = 420,000) | AID 686979; further: nearly all actives have a fitted effect of over 55% in size
#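 Chicken DT40 Tdp1-/- cells complemented with human TDP1, 400 cells/well, exposed to compounds plus 20 nM camptothecin for at least 48 h at 37 C; viability read as ATP content by CellTiter-Glo luminescence.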
# Hits are given with their value; . = inactive; ? = inconclusive; / = no result given; [ ] = dose if it differs, or a comment. Unless noted, the call rests on the fitted dose curve; in most records, active means well fitted curve in the direction sought with a large enough effect; inconclusive means small, poorly fitted or top-dose-only effect, or another doubt; inactive means no such curve, though single readings can be large; an effect the other way counts as inactive or inconclusive.
SMILES,ClpP mod,TDP1 inh,DT40 TDP1 no CPT,DT40 TDP1 CPT
Cc1nnsc1C(=O)NCC1Cc2cccc(-c3ncccn3)c2O1 (configuration not stated),/,/,.,.[9.04 µM]
CC(C)c1ccc(NC(=O)CN2C(=O)COc3ccc(S(=O)(=O)N4CCCCCC4)cc32)cc1,.,.,3.7µM,2.6µM
COc1ccc(Br)cc1CN1CCCC(C(=O)N2CCCCCC2)C1 (configuration not stated),.,.,23µM,?
COc1ccc(OC)c(CNC(=O)C2CCN(c3ncnc4c3nc3n4CCCCC3)CC2)c1,.,.,.,.
CC(OC(=O)Cn1cnc2c1c(=O)n(C)c(=O)n2C)C(=O)NC(C)c1ccc(Cl)cc1Cl (configuration not stated),.,.,.,?
O=C(NCCc1ccccc1)C1CCCN1C(=O)Nc1ccc(F)cc1 (configuration not stated),.,.,15µM,?
O=C(Cc1cccs1)N(c1ccc(Br)cc1)C1C=CS(=O)(=O)C1 (configuration not stated),/,.,?,16.4µM
Cc1ccc(-c2cc(C(F)F)n3ncc(C(=O)N4CCN(c5cccc(C)c5C)CC4)c3n2)cc1,.,.,18µM,?
Cc1cccc(CSc2nc3cccnc3n2Cc2ccc(C(=O)NCc3cccs3)cc2)c1,.,.,?,?
COc1ccc(N(Cc2cccs2)C(=O)c2ccc(Br)o2)cc1,.,.,18µM,15µM
COc1cc(OCc2ccccc2)c(OC)c(OCc2ccccc2)c1,/,/,?,21µM
O=C(C1=C[C@@H](C2CC2)C[C@@H](OCc2ccc(CO)cc2)O1)N1CCN(Cc2ccc3c(c2)OCO3)CC1,.,.,21µM,?
Cc1cc(C)c2c(c1)/C(=c1/sc3n(c1=O)CN(c1ccccc1)CN=3)C(=O)N2,.,?,16.4µM,10.3µM
O=C(Nc1ccc(N2CCN(C(=O)c3ccccc3)CC2)cc1)c1ccc2c(c1)OCCO2,.,.,?,21µM
CCOC(=O)C1=C(CS(=O)(=O)c2ccccc2)NC(=O)NC1c1cccc(OC)c1 (configuration not stated),/,.,?,.
Cc1ccc(Nc2ccc(N3CCN(C(=O)c4cccc([N+](=O)[O-])c4)CC3)nn2)cc1,.,.,16µM,?
CC(C)Oc1ccc(C2c3c(oc4ccccc4c3=O)C(=O)N2CCCN2CCOCC2)cc1 (configuration not stated),.,.,?,25.9µM
CCn1c2ccccc2c2cc(NC(=O)C(C)Oc3ccccc3)ccc21 (configuration not stated),.,.,?,.
CCCCc1cc2c(cn1)=C(OC(=O)c1ccco1)C(C)(OC(=O)CC)C(=O)C=2 (configuration not stated),/,.[12.3 µM],/,/
CC(=O)c1cnc2c(C(=O)O)cnn2c1C,.,/,.,.
Cc1cccc(OCCCCn2c(CO)nc3ccccc32)c1,.,/,?,?
CCN(C(=O)COC(=O)CNC(=O)c1ccccc1C)C1=CCCCC1,.,.,.,.
O=C(O)c1c[nH]c2c([N+](=O)[O-])cccc2c1=O,.,/,9.2µM,?
O=C(NC1CCCCC1)C(c1ccc(F)cc1)N(CCc1ccccc1)C(=O)CN1C(=O)c2ccccc2S1(=O)=O (configuration not stated),.,.,5.8µM,3.7µM
Cn1cc(/C=C/c2ccnc3ccccc23)c2ccccc21,.,/,11µM,?
SMILES,ClpP mod,TDP1 inh,DT40 TDP1 no CPT,DT40 TDP1 CPT
CC(=O)NC(c1cccc(F)c1)c1nc(-c2cc3ccccc3o2)cs1 (configuration not stated),.,/,21µM,?
Cc1c(C#N)c(=O)oc2ccc3ccccc3c12,7.94µM,.,.,.
CC(C)CCN1CCC[C@]2(N[C@H](c3ccc(C(F)(F)F)cc3)[C@@H]3C(=O)N(Cc4ccccc4)C(=O)[C@@H]32)C1=O,.,/,16.4µM,18.4µM
c1ccc(CNc2ncnc3c2cnn3-c2ccccc2)cc1,?,.,4.61µM,5.8µM
O=C(NC(=S)N1CCN(c2ccccn2)CC1)c1ccccc1,.,.,.,.
COc1ccccc1C(=O)NCC(=O)OCC(=O)Nc1ccc2[nH]c(=O)[nH]c2c1,.,.,.,.
O=C(NCc1ccccc1)C1CCN(c2ncnc3c2nc2n3CCCCC2)CC1,.,.,.,.
Cc1ccc(C(C)C)c(OCC(=O)Nc2ccc(N3CCOCC3)cc2N2CCOCC2)c1,.,.,18µM,23µM
CCOC(=O)c1oc2ccccc2c1NC(=O)COc1ccc(F)cc1,?,.,?,?
C[C@@H]1[C@H](c2ccccc2)OCCS(=O)(=O)N1Cc1ccc(Cl)cc1,.,/,10µM,11µM
Nc1nnc(-c2cc3c(ccc4ccccc43)oc2=O)s1,/,.,/,/
Cc1ccccc1-c1ccc2ncnc(NC3CC3)c2c1,/,/,?,16.4µM
Cc1ccc(OCC(=O)NCC2(N3CCOCC3)CCCCC2)cc1C,.,.,16µM,21µM
COc1ccc(Cl)cc1NC(=O)COC(=O)CCCC1=NS(=O)(=O)c2ccccc2N1,.,.,.,.
OCCC1CN(Cc2cccc(-n3cccn3)c2)CCN1Cc1ccccc1 (configuration not stated),/,.,.,.
Cc1ccc(S(=O)(=O)N2CCC(=O)N(C(COCc3ccc(Cl)cc3Cl)Cc3ccccc3)CC2)cc1 (configuration not stated),.,.,?,?
Cc1cccc(CN2C3=NCCCN3c3ccccc32)c1,.,/,14.6µM,20.6µM
CCOC(=O)c1nnn(-c2nonc2N)c1CS(=O)(=O)c1ccccc1,.,.,.,.
O=C(NCCC1=CCCCC1)C1CCN(S(=O)(=O)N2CCCC2)CC1,.,.,?,?
CC(=O)Nc1ccc(Nc2ncnc3c2cnn3C)cc1,.,.,?,16µM
COc1ccc(C2CC(C)=C(C#N)S(=O)(=O)C2C#N)cc1 (configuration not stated),.,/,.,.
COc1ccc(C(=O)NNC(=O)CN2CCC(n3nnc4cc(F)ccc43)CC2)cc1,.,.,.,.
CC12CCC3c4ccc(OCc5ccccc5)cc4CCC3C1CC(O)C2O (configuration not stated),/,.,?,?
COc1cc(C(=S)N2CCCCC2)ccc1OCC(=O)Nc1ccccc1Cl,/,.,23µM,?
O=C1CCN(CCc2ccccc2)CCN1[C@H](COc1ccccc1)c1ccccc1,.,/,14.1µM,14.6µM
SMILES,ClpP mod,TDP1 inh,DT40 TDP1 no CPT,DT40 TDP1 CPT
COc1ccc(C2CC3(CC(C)(C)NC(=O)N3)Oc3cc(O)ccc32)cc1 (configuration not stated),.,.,?,?
CC(NC(=O)C1CCN(c2nnc(-n3cccc3)s2)CC1)C12CC3CC(CC(C3)C1)C2 (configuration not stated),.,.,15µM,16µM
COc1cccc(CNC(=O)Cn2nc(N3CCN(c4ccccc4OC)CC3)ccc2=O)c1,.,.,21µM,18µM
COc1ccc(Cn2nnc3c(=O)[nH]c(C4CCCN(C(=O)c5ccc(C)cc5)C4)nc32)cc1 (configuration not stated),.,.,?,?
Cc1ccc(C)c(NC(=O)C2CCCC2)c1,.,/,.,.
CC(C)Cc1nnc(NC(=O)CCS(=O)(=O)c2ccc(Cl)cc2)s1,.,.,?,21µM
CCc1cc(-c2nnn(CCC3COCCO3)c2CC)ccc1-c1cn(Cc2ccccc2)nn1 (configuration not stated),.,/,20.6µM,16.4µM
